Experimental data from PubChem BioAssay (NCATS).
“And” between values parts separate entries of the source, which are not always exact repeats. Equal entries are not always repeated. Values without a mark were called inactive. Records with an inconclusive call do not appear. Entries that show only a call come without a potency. The source made the active and inactive calls. Unless noted, calls come from the whole dose curve; as a rule, active = well fitted curve in the direction sought with a large enough effect; inconclusive = small, poorly fitted or top-dose-only effect, or another doubt; inactive = no such curve, though single readings can be large; an effect the other way counts as inactive or inconclusive.

Key:
[1] = Cell Viability - MRC5 (AID 434; calls by dose curve;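 note: potency is the fitted concentration of half-maximal effect; cells exposed to compound for 40 hours at 37 °C; potency reflects cytotoxicity seen as loss of intracellular ATP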); details: MRC5 lung fibroblast viability, qHTS
Procedure, shortened: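 qHTS cytotoxicity in human lung fibroblast MRC5 cells; 40 hr treatment, 37 °C; cellular ATP by luciferase luminescence; DMSO = 0%, 100 uM tamoxifen = 100% inhibition; Hill-fit AC50.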

[2] = Cellular Toxicity (caspase-3) HepG2 (AID 654); details: HepG2 caspase-3 activation, luminescence; series mostly up to 92.2 µM;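 note: cells exposed to compound for 16 hours before reading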
Procedure, shortened: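 qHTS, HepG2, 1500 cells/well, complete medium; cpd 16 h 37 °C; Caspase-Glo 3/7, 20 min RT; lum. Norm: DMSO vs 100 uM tamoxifen; AC50 Hill fit.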

[3] = Cellular Toxicity (caspase-3) HUV-EC-C (AID 656); details: HUV-EC-C cells, caspase-3 activation (apoptosis); series mostly up to 92.2 µM
Procedure, shortened: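 Read-out: luminescence proportional to caspase 3/7 activity, measured 20 min after adding Caspase-Glo 3/7 reagent. Cells (HUV-EC-C) had received compound for 16 hr at 37°C. Increases relative to DMSO and 100 uM tamoxifen gave concentration-response AC50 values.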

[4] = Cellular Toxicity (caspase-3) SHSY5Y (AID 657); details: SH-SY5Y caspase-3 activation; series mostly up to 91.7 µM
Procedure, shortened: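 Cells plated and incubated 5 h at 37 °C, dosed over a concentration range, incubated 16 h, then given Caspase-Glo 3/7 reagent for 1 h at room temperature before luminescence reading. Staurosporine (10 uM) defined full stimulation.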

[5] = Cellular Toxicity (caspase-3) BJ (AID 658); details: BJ fibroblasts, luminescence; Potency: caspase-3 activation; series mostly up to 91.7 µM
Procedure, shortened: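 Readout: Caspase-Glo 3/7 luminescence increase in BJ cells after 16 hr treatment at 37 °C. Staurosporine and tamoxifen served as positive controls; AC50 values came from Hill modelling of data normalized to DMSO and 10 uM staurosporine.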

[6] = Cellular Toxicity (caspase-3) MRC-5 (AID 659); details: MRC-5 cells, luminescence, normalized: DMSO 0%, 10 µM staurosporine 100%; series mostly up to 91.7 µM
Procedure, shortened: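 Concentration-dependent caspase 3/7 activation is measured in human normal lung fibroblasts (MRC-5) following 16-hour treatment. AC50 values come from standard Hill-equation modeling of luminescence normalized to DMSO and 10 uM staurosporine.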

[7] = Cellular Toxicity (caspase-3) Mesangial (AID 660); details: mesangial cells, normalized: DMSO 0%, 100 µM tamoxifen 100%; series mostly up to 91.7 µM;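 note: cells exposed to compound for 16 h before the caspase read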
Procedure, shortened: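 Concentration-response qHTS: compound-induced rise in caspase 3/7 luminescence in human mesangial cells after 16 h, normalized to DMSO and 100 uM tamoxifen controls.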

[8] = Cellular Toxicity (caspase-3) SK-N-SH (AID 661); details: SK-N-SH caspase-3 activation, qHTS, DMSO as zero, staurosporine as full; series mostly up to 91.7 µM
Procedure, shortened: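 Caspase 3/7 activation is measured as a luminescence increase from aminoluciferin released by substrate cleavage in SK-N-SH cells after 16 hr compound treatment; values are AC50 from concentration-response curves.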

[9] = Cellular Toxicity (caspase-3) H-4-II-E (AID 663); details: H-4-II-E rat hepatoma; Potency: caspase-3 activation; series mostly up to 92.2 µM;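 note: cells exposed to compound for 16 hr before readout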
Procedure, shortened: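 Apoptosis induction is scored as increased luminescence from caspase 3/7 substrate cleavage in rat hepatoma H-4-II-E cells exposed to compound for 16 hr. Activity is scaled between DMSO and 100 uM tamoxifen.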

[10] = Cellular Toxicity (caspase-3) Hek293 (AID 664); details: HEK293 caspase-3 activation, DMSO = 0%, 100 µM tamoxifen = 100%; at 92.2 µM (top of the series);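 note: cells exposed to compound for 16 h at 37 °C before readout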
Procedure, shortened: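 Activation of caspase-3/7 is measured as increased luminescence from cleaved peptide-aminoluciferin substrate in HEK293 cells treated 16 hours at 37 °C. AC50 values come from Hill-equation fits of concentration-response data.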

[11] = Cellular Toxicity (caspase-3) N2a (AID 665); details: N2a cells, luminescence, normalized: DMSO 0%, 10 µM staurosporine 100%; series mostly up to 92.2 µM;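 note: compound exposure lasted 16 h at 37 °C before readout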
Procedure, shortened: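 Plated mouse neuroblastoma N2a cells received titrated compounds for 16 h in complete medium. Caspase activity was then detected with a peptide-aminoluciferin luminescent reagent.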

[12] = Cellular Toxicity (caspase-3) Renal Proximal Tubule (AID 667); details: renal proximal tubule cells, primary cells freshly taken from rat; Potency: caspase-3 activation; series mostly up to 91.7 µM;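 note: cells exposed to compound for 16 hours at 37 °C before detection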
Procedure, shortened: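 In qHTS format, rat primary proximal tubule cells seeded at 1000 per well are exposed to compounds for 16 hours at 37 °C. An increase in Caspase-Glo 3/7 luminescence indicates caspase activation.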

[13] = MultiTox-Fluor Cytotoxicity Assay - LYMP1-001 - Dead Cells (AID 946); details: LYMP1-001 lymphoblastoid cells, dead-cell protease fluorescence; series mostly up to 92.2 µM
Procedure, shortened: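 AC50 from Hill fit of concentration-response; data normalized to DMSO (basal) and 15 uM tetraoctylammonium bromide (100%). LYMP1-001 lymphoblastoid cells, 2500/well, 16 hr compound at 37 C; dead-cell protease fluorescence, Ex/Em 485/520.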

[14] = MultiTox-Fluor Cytotoxicity Assay - LYMP1-003 - Dead Cells (AID 961); details: LYMP1-003 lymphoblastoid cells, dead-cell protease fluorescence; series mostly up to 92.2 µM; note: nearly all actives have a fitted effect of over 70% in size; note: potency is the fitted concentration of half-maximal effect
Procedure, shortened: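 Human lymphoblastoid LYMP1-003 cells (2500/well) were treated with compounds for 16 hr at 37 C in complete medium. Dead-cell protease release was read by bis-AAF-R110 fluorescence (Ex/Em 485/520). AC50 came from Hill fits, normalized to DMSO and 15 uM tetraoctylammonium bromide.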

[15] = MultiTox-Fluor Cytotoxicity Assay - LYMP1-003 - Live Cells (AID 962); details: LYMP1-003 lymphoblastoid cells, MultiTox-Fluor live-cell protease fluorescence; series mostly up to 92.2 µM; note: potency is the fitted concentration of half-maximal effect
Procedure, shortened: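 Cells plated at 2500 per well and incubated 5 hr; compounds added and incubated 16 hr at 37 C; MultiTox-Fluor reagent added for 60 min at room temperature; fluorescence of liberated AFC measured at 405/510 nm.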

[16] = Cell Viability - LYMP1-003 - Assay at 24 hr (AID 963); details: LYMP1-003 lymphoblastoid cell viability; series mostly up to 92.2 µM
Procedure, shortened: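 Acute toxicity in LYMP1-003 lymphoblastoid cells: 24 hr compound treatment at 37 C, ATP measured with CellTiter-Glo after 30 min at room temperature. AC50 derived by fitting the Hill equation to qHTS titrations.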

[17] = Cell Viability - LYMP1-002 - Assay at 24 hr (AID 993); details: LYMP1-002 lymphoblastoid cells viability; series mostly up to 92.2 µM
Procedure, shortened: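 qHTS, LYMP1-002 lymphoblastoid, 24 h cpd, 37 C, CellTiter-Glo ATP luminescence; AC50 via Hill eq.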

[18] = qHTS Assay for Identification of Small Molecule Inducers of Hypoxia Response (AID 2120; active = well fitted curve in the direction sought with a large enough effect in the signal ratio, with a control signal flat, not every such curve was filed as active; the % refers to the signal ratio); details: hypoxia response reporter cells, beta-lactamase ratio readout; series mostly up to 104 µM
Procedure, shortened: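 Induction of beta-lactamase reporter activity was measured in CellSensor HRE-bla ME-180 cells after 17 h compound treatment at 37 degrees C, using CCF4 substrate and the 460nm/530nm emission ratio to derive AC50 values.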

[19] = target: Peroxisome proliferator-activated receptor alpha (Homo sapiens) (UniProt Q07869); assay: qHTS assay for small molecule agonists of the peroxisome proliferator-activated receptor alpha (PPARalpha) signaling pathway (AID 651778); details: PathHunter PPARalpha complementation, chemiluminescence, 6 h; max response: stronger effect = higher value
Procedure, shortened: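 Chemiluminescence from complemented enzyme reported PPARalpha activation in cells after 6 hr of compound treatment at 37 C. The detection reagent was incubated for 60 min at room temperature, and compounds were scored as agonists.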

[20] = qHTS assay for cell viability of the p53RE-bla HCT-116 cell line (AID 743292); details: p53RE-bla HCT-116 viability, ATP luminescence, 16 h; series mostly up to 95 µM; note: nearly all actives have a fitted effect of over 55% in size
Procedure, shortened: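 Intracellular ATP of p53RE-bla HCT-116 cells measured by luciferase luminescence following 16 h compound incubation at 37 C; DMSO-only wells served as vehicle controls.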

Sequence of Peroxisome proliferator-activated receptor alpha (Homo sapiens) (Q07869 whole entry, looked up): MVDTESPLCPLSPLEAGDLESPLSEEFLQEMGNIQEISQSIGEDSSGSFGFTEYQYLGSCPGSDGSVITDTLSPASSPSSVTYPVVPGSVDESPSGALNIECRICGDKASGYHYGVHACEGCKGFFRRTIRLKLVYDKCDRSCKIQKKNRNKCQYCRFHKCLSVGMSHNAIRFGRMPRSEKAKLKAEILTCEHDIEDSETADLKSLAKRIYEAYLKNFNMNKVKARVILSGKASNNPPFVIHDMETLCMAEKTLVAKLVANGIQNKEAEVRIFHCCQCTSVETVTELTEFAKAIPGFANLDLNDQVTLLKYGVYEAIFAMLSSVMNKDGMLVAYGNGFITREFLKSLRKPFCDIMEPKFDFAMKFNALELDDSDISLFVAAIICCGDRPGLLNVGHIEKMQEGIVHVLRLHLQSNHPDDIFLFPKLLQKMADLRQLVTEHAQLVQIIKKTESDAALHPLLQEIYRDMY

Row | SMILES | Potency [1] | Potency [2] | Potency [3] | Potency [4] | Potency [5] | outcome [6] | outcome [7] | outcome [8] | Potency [9] | caspase-3 activation [10] | outcome [11] | Potency [12] | Potency [13] | Potency [14] | Potency [15] | Potency [16] | Potency [17] | Potency [18] | max response [19] | Potency [20]
1 | Brc1cc(Br)c(Oc2cc(Br)c(Br)cc2Br)cc1Br | > 92 µM | inactive | inactive | inactive | inactive | inactive | inactive | inactive | inactive | 0.345% | inactive | inactive | inactive | inactive | inactive | inactive | inactive | inactive | -1.94% | inactive
2 | Clc1nc2ccccc2nc1Cl | > 92 µM | inactive | inactive | inactive | inactive | inactive | inactive | inactive | inactive | 15.8% | inactive | inactive | inactive | inactive | inactive | inactive | inactive | inactive | 0.306% | inactive
3 | Brc1cc(Oc2cc(Br)c(Br)c(Br)c2Br)c(Br)c(Br)c1Br | > 92 µM | inactive | inactive | inactive | inactive | inactive | inactive | inactive | inactive | 0.395% | inactive | inactive | inactive | inactive | inactive | inactive | inactive | inactive | -7.16% and 0.47% | inactive
4 | C=CC(=O)OCCCCCCOC(=O)C=C | > 92 µM | inactive | inactive | inactive | inactive | inactive | inactive | – | – | – | inactive | inactive | – | 31.6 µM (active) | 50.1 µM (active) | – | – | inactive | 0.65% and -0.822% | inactive
5 | Cc1cc(-c2ccc(N=Nc3cc(S(=O)(=O)O)c4ccccc4c3N)c(C)c2)ccc1N=Nc1cc(S(=O)(=O)O)c2ccccc2c1N | > 92 µM | inactive | inactive | inactive | inactive | inactive | inactive | inactive | inactive | -4.55% | inactive | inactive | inactive | – | inactive | inactive | inactive | inactive | -11.9% | –
6 | Nc1ccccc1O | > 92 µM | inactive | inactive | inactive | inactive | inactive | inactive | inactive | inactive | 4.27% | inactive | inactive | inactive | 10 µM (active) | – | inactive | inactive | inactive | -1.39% | inactive
7 | O=C(OCC1CO1)C1CCCCC1C(=O)OCC1CO1 (centres undefined) | > 92 µM | inactive | inactive | inactive | inactive | inactive | inactive | inactive | inactive | 4.8% | inactive | inactive | inactive | – | inactive | inactive | inactive | inactive | 11.4% | inactive
8 | CC(C)(C)C(=O)C1C(=O)c2ccccc2C1=O | > 92 µM | inactive | inactive | inactive | inactive | inactive | inactive | inactive | inactive | -1.93% | inactive | inactive | inactive | inactive | inactive | inactive | inactive | inactive | 0.134% | inactive
9 | O=C1c2ccccc2C(=O)C1(O)O | 44.8 µM (active) | inactive | inactive | inactive | inactive | inactive | inactive | inactive | inactive | 0.893% | inactive | inactive | inactive | inactive | inactive | inactive | inactive | inactive | 0.0449% | inactive
10 | O=CC(=O)c1ccccc1 | > 92 µM | inactive | inactive | inactive | inactive | inactive | inactive | inactive | inactive | 3.78% | inactive | inactive | inactive | – | inactive | inactive | inactive | inactive | -2.48% | inactive
